# Assay results reported in PubChem BioAssay (NCATS).
# Several values for one entry are separate records, joined by “and”; a condition that tells them apart may be missing. Identical values can stand only once. Results filed as inconclusive are left out. A call without a number means that no potency is given here. Values without a mark were called inactive. Activity calls are given as the source filed them. The call rests on the fitted dose curve; in most records, active means well fitted curve in the direction sought with a large enough effect; inconclusive means small, poorly fitted or top-dose-only effect, or another doubt; inactive means no such curve, though single readings can be large; an effect the other way counts as inactive or inconclusive.
# Tests used:
# [1] = target: N-terminal Xaa-Pro-Lys N-methyltransferase 1 (Homo sapiens) (UniProt Q9BV86); assay: qHTS Assay for Inhibitors of N-terminal methyltransferase 1 (NTMT1): LOPAC validation of the NTMT1 SAHH-coupled ThioGlo3 Assay (AID 1347143); further: nearly all actives have a fitted effect of over 70% in size
# Chain of N-terminal Xaa-Pro-Lys N-methyltransferase 1 (Homo sapiens) (Q9BV86 whole entry, looked up): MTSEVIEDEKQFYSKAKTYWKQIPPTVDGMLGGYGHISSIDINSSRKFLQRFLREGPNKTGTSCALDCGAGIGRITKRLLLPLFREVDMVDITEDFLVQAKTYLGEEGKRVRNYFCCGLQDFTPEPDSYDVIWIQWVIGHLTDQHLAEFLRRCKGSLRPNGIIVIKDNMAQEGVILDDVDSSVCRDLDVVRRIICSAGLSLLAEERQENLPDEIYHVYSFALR
# Outline: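 Fluorescence read-out (excitation 340nm, emission 450nm) of SAH-derived thiol, measured via SAHH coupling and ThioGlo3, taken immediately and after a 30 min room-temperature reaction, then normalized to the background read. Enzyme: NTMT1 at 125nM; cofactor SAM 100uM in the added reagent.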
# [2] = test system: Zika virus NS2B-NS3 protease (unlinked); assay: Optimization of GU AMC qHTS for Zika virus inhibitors: Unlinked NS2B-NS3 protease assay (AID 1347151); further: nearly all actives have a fitted effect of over 80% in size; on activity change, negative = inhibition: series mostly up to about 52 µM
# Outline: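 Fluorescence read-out (340 nm ex / 450 nm em) of AMC peptide cleavage, taken immediately and after 15 min at room temperature (~20% conversion). Enzyme was the unlinked NS2B–NS3 complex at 25 nM in Tris pH 8.0 buffer.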
# [3] = qHTS of pediatric cancer cell lines to identify multiple opportunities for drug repurposing: Confirmatory screen for SK-N-SH cells (AID 1347129);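 further: cells exposed to compound for 48 h before viability read; nearly all actives have a fitted effect of over 60% in size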
# Outline: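 Cells (500-1,000/well) in growth media were settled 5 h at 37 degrees C, then given compounds for 48 h. Viability was read as CellTiter-Glo luminescence. Primary runs used MIPE at 11 points (0.78 nM-46 µM) and NPC at 8 points (0.59 nM-46 µM); follow-ups used 11 points.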
# [4] = test system: Zika virus NS2B-NS3 protease; assay: Primary screen GU AMC qHTS for Zika virus inhibitors (AID 1347154); further: nearly all actives have a fitted effect of over 70% in size
# Outline: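 Unlinked Zika NS2B hydrophilic domain/NS3 protease domain noncovalent complex (25 nM final) in 10 mM Tris-HCl pH 8.0, 0.01% Tween 20, with AMC peptide substrate. Fluorescence (ex 340, em 450 nm) change over 15 min, room temperature; percent inhibition fitted to 4-parameter Hill equation.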
# Furin (Homo sapiens) = Furin (Homo sapiens) (UniProt P09958); assay: Furin counterscreen qHTS for Zika virus inhibitors (AID 1347149); further: nearly all actives have a fitted effect of over 70% in size;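 on activity change, negative = inhibition: purified recombinant full-length human furin enzyme at 5 nM; fluorescence gain from furin cutting a BOC-RVRR-AMC peptide substrate over 15 min; top concentration of the series differs between compounds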
# Chain of Furin (Homo sapiens) (P09958 whole entry, looked up): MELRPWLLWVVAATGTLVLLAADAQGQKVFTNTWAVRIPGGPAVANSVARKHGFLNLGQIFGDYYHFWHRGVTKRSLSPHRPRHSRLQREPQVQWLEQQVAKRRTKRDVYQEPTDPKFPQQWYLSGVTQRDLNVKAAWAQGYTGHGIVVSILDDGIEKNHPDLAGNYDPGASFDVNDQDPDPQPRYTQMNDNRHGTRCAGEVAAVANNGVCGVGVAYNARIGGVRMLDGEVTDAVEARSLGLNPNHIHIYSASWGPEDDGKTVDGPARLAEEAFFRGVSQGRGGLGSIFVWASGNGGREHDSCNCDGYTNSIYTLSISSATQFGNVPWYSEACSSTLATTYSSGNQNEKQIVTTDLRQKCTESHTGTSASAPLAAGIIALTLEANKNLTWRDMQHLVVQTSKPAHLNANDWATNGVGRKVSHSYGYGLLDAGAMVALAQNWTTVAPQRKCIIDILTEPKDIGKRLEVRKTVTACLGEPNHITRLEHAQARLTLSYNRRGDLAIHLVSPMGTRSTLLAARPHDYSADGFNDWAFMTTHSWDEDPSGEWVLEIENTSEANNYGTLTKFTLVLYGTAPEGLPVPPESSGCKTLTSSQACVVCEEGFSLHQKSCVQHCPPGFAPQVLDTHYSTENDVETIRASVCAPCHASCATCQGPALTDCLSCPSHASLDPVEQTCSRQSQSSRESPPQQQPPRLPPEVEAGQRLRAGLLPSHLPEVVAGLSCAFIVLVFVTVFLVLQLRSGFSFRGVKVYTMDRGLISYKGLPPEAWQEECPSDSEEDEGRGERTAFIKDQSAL
# Outline: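 Fluorogenic cleavage of BOC-RVRR-AMC (2 microM final, Km ~15 µM) was monitored (ex 340, em 450 nm) at 37C after 15 min RT preincubation of 5 nM furin with compounds in HEPES pH 7.0 buffer with CaCl2 and Triton X-100. Percent inhibition was fitted to a 4-parameter Hill curve.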
# [5] = test system: Zika virus NS2B-NS3 protease (unlinked complex); assay: Confirmatory screen GU AMC qHTS for Zika virus inhibitors (AID 1347153); further: nearly all actives have a fitted effect of over 70% in size;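 on potency: enzyme at 25 nM with substrate at 10 µM below its Km of 18.3 µM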
# Outline: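 Unlinked NS2B-NS3 complex (25 nM) in 10 mM Tris-HCl pH 8.0, 0.01% Tween 20 preincubated 15 min with compound, then 10 microM Bz-Nle-KRR-AMC (Km 18.3 µM). Fluorescence change over 15 min, normalized, Hill-fitted.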
# [6] = test system: Zika virus NS2B-NS3 protease (unlinked complex); assay: Primary screen GU Rhodamine qHTS for Zika virus inhibitors: Unlinked NS2B-NS3 protease assay (AID 1347159); further: nearly all actives have a fitted effect of over 60% in size
# Outline: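 Noncovalent NS2B hydrophilic domain/NS3 protease complex (25 nM final) in 10 mM Tris-HCl pH 8.0, 0.01% Tween 20, preincubated 15 min with compounds (up to 114 microM), then 1.5 microM Rhodamine110 substrate. Fluorescence change over 15 min fitted to 4-parameter Hill.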
# [7] = test system: Zika virus NS2B-NS3 protease (linked construct); assay: Confirmatory screen NINDS AMC qHTS for Zika virus inhibitors (AID 1347152); further: nearly all actives have a fitted effect of over 70% in size;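 on activity change, negative = inhibition: AMC fluorescence gain from cleaved Bz-Nle-KRR-AMC substrate over 15 min; top concentration of the series differs between compounds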
# Outline: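 Linked NS2B-NS3 1 nM, Tris pH 8.0/0.01% Tween 20; cpd 15 min RT dark; + Nle-KRR-AMC 10 µM (Km 18.3 µM); read 0 and 15 min, 340/450 nm; %inh vs controls, 4-param Hill.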
# [8] = ZIKV-mCherry secondary qHTS for Zika virus inhibitors (AID 1347158); on activity change, negative = inhibition: top concentration of the series differs between compounds
# Description: Assay Submitters (PI): Avindra Nath, Ph.D., National Institute of Neurological Disorders and Stroke (NINDS), Bethesda, MD Radhakrishnan Padmanabhan, Ph.D., Georgetown University (GU), Washington D.C. Zika Virus causes congenital defects, including microcephaly and is associated with Guillain-Barre syndrome, eningoencephalitis and myelitis in infected adult. […] Using a target-based approach, we hope to establish a screening paradigm to uncover novel, cell-active NS2B-NS3 protease (Zika Virus) specific inhibitors from NCATS' collection of small molecules using qHTS. […] Four assay panel was created to identify potential Zika Virus inhibitors. Namely, (1) GU unlinked NS2B-NS3 AMC tagged protease qHTS, (2) GU unlinked NS2B-NS3 Rhodamine tagged protease qHTS, (3) NINDS linked NS2B-NS3 AMC tagged protease qHTS, (4) NINDS linked NS2B-NS3 Rhodamine tagged protease qHTS. Active compounds were re-acquired and re-screened to confirm inhibition. Inhibitors were further screened against various confirmatory and counterscreens in dose response format. […] A DAPI (mCherry counterscreen) which determine Vero cell toxicity was used to exclude false positive compounds. […] Early Translation Branch (ETB) National Center for Advancing Translational Sciences (NCATS), Rockville, MD National Institute of Health (NIH), Bethesda, Maryland
# 384 well ZIKV-mCherry Assay: We have developed a new orthogonal imaging assay in 384-well plate format, which uses recombinant virus ZIKV-mCherry in Vero cells. Briefly, 30 microL of Vero cells derived from a green monkey cell line, were dispensed by Multidrop Dispenser into a clear solid bottom black 384 well plate (ultracarrier, Perkin Elmer LifeSciences) at a concentration of 5,000 cells per well. The plate was incubated overnight in a CO2 incubator at 37 degrees C. Compounds were delivered as a 126 nL DMSO solution by Kalypsys pintool transfer. Following compound transfer, 10 microL of ZIKV-mCherry was added at an MOI of 1 and incubated in a CO2 incubator for 48-72 hrs at 37 degrees C. After sufficient incubation of infected cells in test plates, 8 microL of 32% PFA was dispensed into assay plates to fix cells and incubated for 20 min at room temperature. Plates were washed 3 times with PBS using BioTek EL406 microplate washer/dispenser. After washing, 30 microL of PBS with 0.01% TX-100 containing Hoechst dye was dispensed into the each well of the plates for nuclear staining. 384-well plates were imaged on an automated, widefield high content imager (INCell 2200, GE Healthcare) using a 10x/0.45 NA lens and standard DAPI (nuclear stain) and mCherry (cy5) excitation and emission filters. The TIFFs were quantitated using the canned Multi Target Analysis protocol (GE Investigator Workstation software v3.7.2). Briefly, nuclei from the DAPI channel were identified using top hat segmentation and a sensitivity setting of 96 and minimum size area of 35 microm2. A recombinant Zika viral infection was monitored in the Cy5 channel (cells) using a 2 microm collar dilation from the nuclear bitmap. mCherry objects with an average nuclear RFU intensity above 450 (3 stdev above mean negative control wells) were considered "mcherry positive" and data was analyzed by percent infection rate.
# Potency means the concentration at half of the fitted maximal effect.
smiles,measurement,setting,value
Oc1ccc2ccccc2c1SSc1c(O)ccc2ccccc12,Potency,[1],35.5 µM (active)
same,Potency,[2],10.6 µM (active)
C[C@H](Cc1ccc(O)c(O)c1)[C@@H](C)Cc1ccc(O)c(O)c1,Potency,[1],10 µM (active)
same,Potency,[2],9.47 µM (active)
CN(C)c1ccc2nc3ccc(=[N+](C)C)cc-3sc2c1,Potency,[3],4.18 µM (active)
same,Potency,[4],inactive
Cc1cc(C2CCCCC2)n(O)c(=O)c1,Potency,[3],2.35 µM (active)
same,Potency,[4],inactive
CN(C)C(=O)[C@H](O)[C@H](Cc1ccccc1)NC(=O)c1cc2cc(Cl)ccc2[nH]1,Potency,[1],inactive
same,Potency,Furin (Homo sapiens),inactive
same,Potency,[2],26.7 µM (active)
same,Potency,[5],inactive
same,Potency,[6],inactive
CC(S)C(=O)NCC(=O)O (stereo not drawn),Potency,[3],inactive
same,Potency,[4],inactive
O=C(NCC1CCCCN1)c1cc(OCC(F)(F)F)ccc1OCC(F)(F)F (stereo not drawn),Potency,[3],inactive
same,Potency,[4],inactive
NC(=NCc1ccccc1)NC(=O)c1nc(Cl)c(N)nc1N,Potency,[1],56.2 µM (active)
same,Potency,[2],26.7 µM (active)
same,Potency,[4],inactive
CCN(CC)CCOc1ccc(Nc2ncc3cc(-c4c(Cl)cccc4Cl)c(=O)n(C)c3n2)cc1,Potency,[3],0.833 µM (active)
same,Potency,[2],inactive
same,Potency,[4],inactive
C[C@]12CCC(=O)C=C1CC[C@@H]1[C@H]2[C@@H](O)C[C@@]2(C)[C@H]1CC[C@]2(O)C(=O)CO,Potency,[3],inactive
same,Potency,[4],inactive
Cc1c(C(=O)NN2CCCCC2)nn(-c2ccc(Cl)cc2Cl)c1-c1ccc(Cl)cc1,Potency,[3],inactive
same,Potency,[4],inactive
CS(=O)(=O)OCCCCOS(C)(=O)=O,Potency,[3],inactive
same,Potency,[4],inactive
COc1cc2c(cc1OC)C1CC(=O)C(CC(C)C)CN1CC2 (stereo not drawn),Potency,[1],inactive
same,Potency,Furin (Homo sapiens),27.1 µM (active)
same,Potency,[7],inactive
same,Potency,[5],inactive
same,Potency,[4],inactive
CCN(CCO)CCCC(C)Nc1ccnc2cc(Cl)ccc12 (stereo not drawn),Potency,[3],inactive
same,Potency,[4],inactive
same,"activity change, negative = inhibition",[6],15.4% [at 11.5 µM]
Cc1nc(Nc2ncc(C(=O)Nc3c(C)cccc3Cl)s2)cc(N2CCN(CCO)CC2)n1,Potency,[3],4.18 µM (active)
same,Potency,Furin (Homo sapiens),50.1 µM (active)
same,Potency,[2],398 µM (active)
same,Potency,[4],inactive
same,Potency,[8],inactive
same,Potency,[6],inactive
Nc1ncn([C@H]2C[C@H](O)[C@@H](CO)O2)c(=O)n1,Potency,[3],inactive
same,Potency,[4],inactive
CCOc1cc(CC(=O)N[C@@H](CC(C)C)c2ccccc2N2CCCCC2)ccc1C(=O)O,Potency,[3],inactive
same,Potency,[4],inactive
Cc1ccc(Nc2nccc(N(C)c3ccc4c(C)n(C)nc4c3)n2)cc1S(N)(=O)=O,Potency,[3],18.7 µM (active)
same,Potency,[4],inactive
same,Potency,[6],inactive
Cc1ccc(NC(=O)c2ccc(CN3CCN(C)CC3)cc2)cc1Nc1nccc(-c2cccnc2)n1,Potency,[3],inactive
same,Potency,[4],inactive
same,Potency,[6],inactive
O=C1NC(=O)C(c2ccccc2[N+](=O)[O-])=C1Nc1ccc(O)c(Cl)c1,Potency,[1],28.2 µM (active)
same,Potency,[2],inactive
same,Potency,[4],inactive
C=C(c1ccc(C(=O)O)cc1)c1cc2c(cc1C)C(C)(C)CCC2(C)C,Potency,[3],inactive
same,Potency,Furin (Homo sapiens),inactive
same,Potency,[7],19.2 µM (active)
same,Potency,[5],19.2 µM (active) and 21.5 µM (active)
same,Potency,[4],9.61 µM (active) and 14.4 µM (active)
same,Potency,[8],7.08 µM (active)
same,Potency,[6],3.16 µM (active)
